The other results are listed elsewhere or left out. Values without a mark were called inactive.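 Rule for the calls: active = inhibition above the mean of compounds lying within the control limits plus 3 SD (cut at about 16% in these data); inactive = the rest.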
Target: Fibrinogen beta chain (Homo sapiens) (UniProt P02675)
Test: inhibitors of Tn6 peptide binding to fibrin DD(E), confirmation, biochemical, fluorescence polarization, human fibrin, Tn6 probe (AID 720631);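 note: 0% = plate median of compound wells and 100% = inhibitor peptide control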
Settings: FP displacement of TRITC-Tn6 peptide from DD(E); at 8.3 µM; hits give high values

Sequence of Fibrinogen beta chain (Homo sapiens) (P02675 whole entry, looked up): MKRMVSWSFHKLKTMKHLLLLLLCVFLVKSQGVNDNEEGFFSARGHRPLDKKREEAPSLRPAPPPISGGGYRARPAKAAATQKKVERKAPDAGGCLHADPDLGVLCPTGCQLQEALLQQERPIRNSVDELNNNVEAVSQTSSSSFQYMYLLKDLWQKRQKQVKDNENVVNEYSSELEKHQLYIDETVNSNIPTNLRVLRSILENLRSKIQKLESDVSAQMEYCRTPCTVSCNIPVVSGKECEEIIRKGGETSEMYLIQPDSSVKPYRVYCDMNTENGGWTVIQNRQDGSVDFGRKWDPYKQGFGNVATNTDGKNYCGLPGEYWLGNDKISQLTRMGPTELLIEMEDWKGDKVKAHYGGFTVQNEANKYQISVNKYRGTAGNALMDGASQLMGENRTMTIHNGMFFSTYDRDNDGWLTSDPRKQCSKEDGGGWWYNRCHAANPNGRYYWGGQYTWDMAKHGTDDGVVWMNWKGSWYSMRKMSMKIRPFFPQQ

Row | Compound | inhibition [%]
1 | Cc1cc(N2CCNC[C@@H]2C)ccc1N1CC[C@H](O)C1 | 2.65
2 | COc1ccc2c(c1O)-c1cccc3c1[C@@H](C2)N(C)CC3 | -8.1

Source: PubChem BioAssay AID720631 (The Scripps Research Institute Molecular Screening Center, 2013)
